Experimental findings from PubChem BioAssay (NCATS) are described below.

Unmarked numbers belong to inactive results. The source made the active and inactive calls. Calls follow the shape of the dose curve; as a rule, active = well fitted activation curve with a large enough effect; inconclusive = small, poorly fitted or top-dose-only effect; inactive = flat fitted curve, though single readings scatter.

A short description of this assay: Confirmation and Secondary Assay for Modulators of Hemoglobin Beta Chain Splicing at IVS2 654 locus (AID 910).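 Also: HeLa cells stably carrying EGFP split by mutant beta-globin IVS2-654 intron; % of control where 0% means no effect.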 The conditions noted are these: HeLa EGFP-654 splicing reporter, GFP fluorescence, 48 h; series mostly up to 46.1 µM; activation (splicing correction): at the top concentration. From the text:
NIH Chemical Genomics Center [NCGC] NIH Molecular Libraries Screening Centers Network [MLSCN] MLSCN Grant: 1 X01 MH080684-01 PI Name: Dr. Ryszard Kole NCGC Assay Overview: Modulation of Alternative Splicing as Therapy Abnormal splicing is associated with a number of diseases, including cancer and genetic diseases such as cystic fibrosis, muscular dystrophy and beta-thalassemia. Alteration of disease associated splicing patterns provides a promising target for treatment. […] Mutations in the second intron of the b-globin gene at positions 654 or 705 are clinically relevant and cause mis-splicing which results in an out of frame gene product. […] EGFP-654 HeLa Cells as screen system. HeLa cell lines were stably transfected with a construct in which the EGFP (enhanced green fluorescent protein) cDNA was interrupted by the second intron of the beta-globin gene (IVS2-654). The ISV2 intron contains mutations which cause mis-splicing of EGFP and premature termination of EGFP which results in a nonfluorescent protein product. […] Expression of the transgene was driven by the CMV promoter. We concluded that a low molecular weight compound, which restored correct splicing of intron 2 would also generate functional EGFP protein, resulting in a fluorescent signal. Thus, the HeLa cells that express the EGFP-654 construct can be used for high throughput screening of a chemical library.
NCGC Assay Protocol Summary: Confirmatory Screening. Freshly thawed HeLa EGFP-654 cells were seeded in 5 ul of optimem media (Invitrogen) containing 2 % fetal calf serum (Hyclone) and 1x penicillin/streptomycin (Invitrogen) at a concentration of 500 cells per well in 1536-well plates. Cells were incubated overnight at 37C in 5% CO2. The next day, cells were treated with DMSO, 500 nM antisense ISV2 654 PNA control oligo, or library compound and allowed to grow at 37C in 5% CO2 for 2 days. The PNA oligo blocked the mutation site in the intron and allowed proper (wild type) splicing to occur, resulting in full length EGFP expression and also allowed for optimization of the assay parameters. Plates were read in the Acumen Explorer (TTP Labtech) using 488 nm laser excitation and 500-520 nm emission PMT filter in a 1 x 8 uM capture mode. Fluorescnet objects ranging in size from 5 to 250 uM were measured and the total peak GFP intensity for each well was used for data analysis. Keywords: Thalassemia, beta-thalassemia, beta-globin, EGFP, ISV2 654, ISV2 705, SSO, PNA, antisense, splicing, MLSMR, MLSCN, NIH Roadmap, qHTS, NCGC
On to `CC1(C)N([O-])[N+](=O)C1(C)Br` (stereo not given), for which the “activation (splicing correction)” value is 10.5%.

On to `CC1C(=O)OC2O[C@]3(C)CC[C@H]4C(C)CCC1[C@]24OO3` (stereo not given in full), for which the “activation (splicing correction)” value is -3.15%.

Take `CC1(C)C(O)CC(O)[C@]2(C)C1CC(=O)[C@]1(C)C2CC[C@@]2(C)C(c3ccoc3)OC(=O)C3OC321` (stereo not given in full): the “activation (splicing correction)” value was 8.84%.

`CCC1CN2CCC1CC2C(O)c1ccnc2ccc(OC)cc12` (stereo not given): the “activation (splicing correction)” value is 0.454%.

`COc1c2c(cc3c1OCO3)C13C=CC(OC)CC1N(C2)CC3O` (stereo not given): the “activation (splicing correction)” value is 6.07%.

As for `O=c1ccc2cc(O[C@H]3OC(CO)C(O)C(O)C3O)c(O)cc2o1` (stereo not given in full), the Potency result was “inactive”.

Regarding `CCN1C[C@@]2(C)CC[C@@H](OC)[C@@]34C2C(O)[C@@]2(OCO[C@]25CC(OC)C2C[C@@]3(O)C5C2O)C14` (stereo not given in full), the “activation (splicing correction)” value was 9.2%.

With `CC(C)c1cc2c(c(O)c1O)[C@]1(C(=O)O)CCCC(C)(C)C1CC2` (stereo not given in full), the “activation (splicing correction)” value was 14.3%.

With `C=CC1CN2CCC1CC2C(OC(=O)OCC)c1ccnc2ccc(OC)cc12` (stereo not given), the “activation (splicing correction)” value is 3.65%.

Consider `CC1CC[C@]2(NC1)OC1CC3C4CC=C5CC(O)CC[C@@]5(C)C4CC[C@]3(C)C1C2C` (stereo not given in full), for which the “activation (splicing correction)” value was -1.71%.

For `CC(C)Nc1nc(Cl)nc(NC(C)C)n1`, the “activation (splicing correction)” value is 2.67% [at 38.3 µM].

Take `CCCCCC1C(=O)O[C@H](C)[C@@H](NC(=O)c2cccc(NC=O)c2O)C(=O)OC(C)C1OC(=O)CC(C)C` (stereo not given in full): the “activation (splicing correction)” value was -1.51% [at 38.3 µM].

As to `COc1cc(C2c3cc4c(cc3C(OC(C)=O)[C@H]3COC(=O)C23)OCO4)cc(OC)c1OC` (stereo not given in full), the Potency result was “inactive”.

As for `C[C@@]12CCC(=O)C[C@@H]1CC[C@@H]1[C@@H]2CC[C@]2(C)C(=O)CC[C@@H]12`, the “activation (splicing correction)” value is 0.773%.

As to `CCCCCCCCCc1ccc(O)cc1`, the “activation (splicing correction)” value was 1.95% [at 38.3 µM].

With `CC(C)OC(=O)Nc1cccc(Cl)c1`, the “activation (splicing correction)” value is 4.22% [at 38.3 µM].

Turning to `CC1/C=C/C=C/CC/C=C/C=C/C=C/C=C/C(OC2OC(C)C(O)C(N)C2O)CC2O[C@](O)(CC(O)C(O)CCC(O)CC(O)CC(O)CC(=O)OC(C)C(C)C1O)CC(O)C2C(=O)O` (stereo not given in full), the “activation (splicing correction)” value is 7.88%.

As for `C=C(C)C1Cc2c(ccc3c(=O)c4c(oc23)COc2cc(OC)c(OC)cc2-4)O1` (stereo not given), the “activation (splicing correction)” value was 0.795% [at 38.3 µM].

As to `CNC(=O)O/N=C(/C)SC`, the “activation (splicing correction)” value was -2.2% [at 38.3 µM].

On to `CNC(=O)Oc1cccc2c1OC(C)(C)O2`, for which the “activation (splicing correction)” value was -1.61% [at 38.3 µM].

On to `CC(=O)OC1CC(OC(C)=O)[C@]2(C)C(CC(OC(C)=O)[C@]3(C)C2CC[C@@]2(C)C(c4ccoc4)C(=O)C4O[C@]432)C1(C)C` (stereo not given in full), for which the “activation (splicing correction)” value is -7.98%.

In the case of `CCCCCCC(C)OC(=O)COc1ccc(Cl)cc1Cl` (stereo not given), the “activation (splicing correction)” value was 0.305% [at 38.3 µM].

As to `CC(=O)OC1C[C@@]2(C)C(c3ccoc3)C[C@H]3O[C@@]32[C@@]2(C)C(=O)C(O)=C3C(C)(C)C(=O)C=C[C@]3(C)C12` (stereo not given in full), the “activation (splicing correction)” value was -4.2%.

In the case of `COc1cc2c(cc1-c1cc3cc4ccoc4cc3oc1=O)OCO2`, the “activation (splicing correction)” value was -0.726%.

As to `CC(=O)C1=C(O)C2C3c4c[nH]c5cccc(c45)CC3C(C)(C)N2C1=O` (stereo not given), the “activation (splicing correction)” value was -0.204% [at 38.3 µM].

For the compound `CC1CC2CC(=O)C3CCCN4CCCC2[C@]34C1` (stereo not given in full), the “activation (splicing correction)” value was 0.697% [at 38.3 µM].

For the compound `CC(=O)C1CC[C@H]2C3CC[C@@H]4CC(O)CC[C@@]4(C)C3CC[C@]12C` (stereo not given in full), the “activation (splicing correction)” value was -8.59%.

Consider `CCC(CO)NC(=O)C1C=C2c3cccc4[nH]cc(c34)CC2N(C)C1` (stereo not given), for which the “activation (splicing correction)” value is -1.59%.

On to `CC(C)(O)C1C2OC(=O)C1[C@]1(O)CC3O[C@@]34C(=O)OC2[C@@]14C` (stereo not given in full), for which the “activation (splicing correction)” value is 9.72%.

In the case of `CC1O[C@@H](OC2CC(O)[C@@]3(CO)C4C(O)C[C@@]5(C)C(C6=CC(=O)OC6)CC[C@]5(O)C4CC[C@]3(O)C2)C(O)C(O)C1O` (stereo not given in full), the “activation (splicing correction)” value is -4.62%.

`CC1(C)C(O)CC(O)[C@]2(C)C1CC(O)[C@]1(C)C2CC[C@@]2(C)C(c3ccoc3)CC3OC312` (stereo not given in full): the “activation (splicing correction)” value is 15.6%.

For `C=C(C)c1cc2cc(C(C)=O)c(O)cc2o1`, the “activation (splicing correction)” value is -0.472% [at 38.3 µM].

On to `CCC(N)C(O)c1ccc(O)c(O)c1` (stereo not given), for which the “activation (splicing correction)” value is 6.4%.

Consider `CCC(C)C1O[C@]2(C=CC1C)CC1CC(C/C=C(\C)[C@H](OC3CC(OC)C(O[C@H]4CC(OC)[C@@H](O)C(C)O4)C(C)O3)[C@@H](C)/C=C/C=C3\COC4C(O)C(C)=C[C@H](C(=O)O1)[C@@]34O)O2` (stereo not given in full), for which the “activation (splicing correction)” value was 0.108%.

Consider `COP(=S)(OC)Oc1ccc([N+](=O)[O-])cc1`, for which the “activation (splicing correction)” value is -1.8% [at 38.3 µM].

In the case of `COc1ccc2c(c1)[C@@]13CCCCC1[C@@H](C2)N(C)CC3` (stereo not given in full), the “activation (splicing correction)” value is -6.62%.

Consider `COC[C@]12CN(C=O)C3C4C(OC)C1[C@@]3(C1CC3(O)C(OC)C(O)C4(OC(C)=O)C1C3OC(=O)c1ccccc1)[C@@H](OC)CC2O` (stereo not given in full), for which the “activation (splicing correction)” value was -0.146% [at 38.3 µM].

Regarding `CC(=O)OC1C2C(OC(=O)Cc3ccccc3)C(C)CC2(OC(C)=O)C(=O)/C(C)=C/C2C(CC[C@@]13CO3)C2(C)C` (stereo not given in full), the “activation (splicing correction)” value is 4.13%.

In the case of `NC(=NCCCC(N)C(=O)O)N[N+](=O)[O-]` (stereo not given), the “activation (splicing correction)” value is 4.9%.

Consider `CCC(C)C(=O)c1c(O)c(C)c2oc3c(C)c(O)c(C(=O)C(C)CC)c(O)c3c2c1O` (stereo not given), for which the “activation (splicing correction)” value was -2.12% [at 38.3 µM].
